Laboratory results reported in the antibiotic and cytotoxicity screens of Wong et al. (2023).
Out of some 39,000 compounds screened, about 3,300 (8.5%) were called active. For the sample, actives were picked, then their nearest neighbours and some compounds at random.

What follows are compounds tested on HepG2 (assay: cytotoxicity call (relative viability < 0.9)). Details: 10 µM.
In the case of `C[C@H](O)C#Cc1cnc2c(c1)C(=O)N([C@H](C)CO)C[C@@H](C)[C@H](CN(C)Cc1cncnc1)O2`, the cytotoxicity call is reported as “inactive”. For `COc1ccc(NC(=O)Nc2ccc3c(c2)C(=O)N([C@@H](C)CO)C[C@H](C)[C@@H](CN(C)C(=O)Nc2cccc4ccccc24)O3)cc1`, the cytotoxicity call was “inactive”. With `CO[C@H]1CN(C)C(=O)c2cc(NC(=O)C3CC3)ccc2OC[C@H](C)N(C(=O)CN2CCOCC2)C[C@H]1C` the cytotoxicity call was “inactive”. In the case of `C[C@H](CO)N1C[C@H](C)[C@@H](CN(C)Cc2ccc(C(F)(F)F)cc2)Oc2ccc(NC(=O)Nc3ccc(F)cc3)cc2C1=O`, the cytotoxicity call is reported as “active”. `Cc1noc(C)c1NC(=O)N(C)C[C@@H]1Oc2ccc(NC(=O)Nc3ccc(C(F)(F)F)cc3)cc2CC(=O)N([C@H](C)CO)C[C@H]1C` was tested, and the cytotoxicity call was “inactive”. In the case of `COc1ccc(NC(=O)Nc2ccc3c(c2)CC(=O)N([C@@H](C)CO)C[C@@H](C)[C@@H](CN(C)C(=O)Nc2ccc(C(F)(F)F)cc2)O3)cc1`, the cytotoxicity call is reported as “inactive”. `Cc1cc(C(=O)Nc2cccc3c2O[C@@H](CN(C)C(=O)NC2CCCCC2)[C@H](C)CN([C@H](C)CO)C3=O)n(C)n1` was tested, and the cytotoxicity call was “inactive”. `C/C=C(/C)C(=O)O[C@H]1[C@@H](OC(C)=O)[C@@]2(CO)[C@@H](O)C[C@@]3(C)C(=CC[C@H]4[C@@]5(C)CC[C@@H](O[C@H]6O[C@H](C(=O)O)[C@@H](O[C@H]7O[C@@H](CO)[C@@H](O)[C@@H](O)[C@@H]7O)[C@@H](O)[C@@H]6O[C@H]6O[C@@H](CO)[C@@H](O)[C@@H](O)[C@@H]6O)[C@@](C)(CO)[C@@H]5CC[C@]43C)[C@@H]2CC1(C)C` was tested, and the cytotoxicity call was “active”. For `C[C@H](CO)N1C[C@H](C)[C@H](CN(C)Cc2ccc(Oc3ccccc3)cc2)Oc2ccc(NC(=O)Nc3ccc(F)cc3)cc2CC1=O`, the cytotoxicity call was “active”. For `C[C@@H]1CN([C@@H](C)CO)C(=O)Cc2cc(NS(C)(=O)=O)ccc2O[C@H]1CN(C)C(=O)Nc1ccc(C(F)(F)F)cc1`, the cytotoxicity call was “inactive”. In the case of `C[C@@H]1O[C@@H](O[C@H]2[C@H](O[C@H]3[C@H](O)[C@@H](O[C@@H]4O[C@H](CO)[C@@H](O[C@@H]5O[C@H](CO)[C@H](O)[C@H]5O)[C@H](O)[C@H]4O)[C@H](O[C@H]4CC[C@]5(C)[C@H]6CC[C@]78OC[C@@]9(CCC(C)(C)C[C@@H]97)[C@H](O)C[C@@]8(C)[C@]6(C)CC[C@H]5C4(C)C)O[C@@H]3C(=O)O)O[C@H](CO)[C@H](O)[C@@H]2O)[C@H](O)[C@H](O)[C@H]1O`, the cytotoxicity call is reported as “inactive”. `CN(C)CC(=O)N[C@H]1CC[C@@H](CCn2cc(CN(C)C)nn2)O[C@H]1CO` was tested, and the cytotoxicity call was “inactive”. For `C[C@@H]1CCCCO[C@H](CN(C)S(=O)(=O)c2ccccc2)[C@H](C)CN([C@H](C)CO)C(=O)c2cc(NC(=O)Nc3ccccc3)ccc2O1`, the cytotoxicity call was “inactive”. `O=C(CN1CCOCC1)NCC[C@H]1CC[C@@H](NC(=O)Cc2ccccn2)[C@@H](CO)O1` was tested, and the cytotoxicity call was “inactive”. With `Cc1cc(O)c2c(c1)C(=O)c1cccc(O)c1C2=O` the cytotoxicity call was “inactive”. In the case of `O=C(C[C@H]1CC[C@@H]2[C@H](COC[C@@H](O)CN2Cc2cc(F)ccc2F)O1)N[C@H]1CCN(Cc2ccccc2)C1`, the cytotoxicity call is reported as “active”. With `CN1CCN(C(=O)C[C@@H]2C[C@H]3c4cc(NC(=O)c5ccc6c(c5)OCO6)ccc4O[C@H]3[C@@H](CO)O2)CC1` the cytotoxicity call was “inactive”. With `CCS(=O)(=O)N1C[C@]2(C1)CN([C@H](CO)c1c2c2ccc(cc2n1C)OC)C(=O)Nc1cccc(c1)F` the cytotoxicity call was “inactive”. In the case of `C[C@@H]1CCCCO[C@@H](CN(C)S(=O)(=O)c2cn(C)cn2)[C@H](C)CN([C@H](C)CO)C(=O)c2cc(NC(=O)Nc3cccc4ccccc34)ccc2O1`, the cytotoxicity call is reported as “inactive”. For `C[C@H]1CN(C(=O)CSc2nnc3c4ccccc4n(Cc4cccc(Cl)c4)c3n2)CCN1C(=O)c1ccccc1F`, the cytotoxicity call was “inactive”. With `C[C@@H]1CN([C@@H](C)CO)S(=O)(=O)c2ccc(C#CCC3CCCC3)cc2O[C@@H]1CN(C)C(=O)CN(C)C` the cytotoxicity call was “active”. `CC(=O)N1CCC[C@H](C(=O)O)C1` was tested, and the cytotoxicity call was “inactive”. In the case of `O=C(C[C@H]1CC=CC[C@H](Cc2ccc(F)cc2)C(=O)OC[C@@H](Cc2c[nH]c3ccccc23)NC1=O)NCCO`, the cytotoxicity call is reported as “inactive”. `COc1ccccc1OCC(O)COC(N)=O` (stereo unspecified) was tested, and the cytotoxicity call was “active”. For `OC[C@H]1O[C@@H](O)[C@H](O)[C@@H](O)[C@H]1O`, the cytotoxicity call was “inactive”. `C[C@H]1CN([C@@H](C)CO)C(=O)Cc2cc(NC(=O)Cc3ccccc3)ccc2O[C@@H]1CN(C)Cc1ccc(Oc2ccccc2)cc1` was tested, and the cytotoxicity call was “inactive”.
